Laboratory results: PubChem BioAssay (NCATS)
Results filed as inconclusive are left out. The source made the active and inactive calls. Calls follow the shape of the dose curve; as a rule, active = well fitted cell-killing curve with a large enough effect; inconclusive = small, poorly fitted or top-dose-only effect, or effect the other way; inactive = no such curve, though single readings can be large or run the other way.

assay: Viability qHTS for spleen associated tyrosine kinase inhibitor (SYKi) naive MV4-11 cells (AID 1963823); conditions: MV4-11 AML viability, CellTiter-Glo luminescence, 72 h; series mostly up to 45 µM; viability (% of control): at the top concentration; also: nearly all actives have a fitted effect of over 40% in size
Procedure, shortened: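 CellTiter-Glo luminescence, 10 min room-temperature incubation, gave viability. Cells: naive MV4-11 (500/well), treated 72 hr at 37 C, 5% CO2.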
Potency is read from the fitted curve at half-maximal effect.

Row | Structure (SMILES) | viability (% of control) | Potency
1 | COC(=O)C1=CO[C@@H](O[C@@H]2O[C@H](CO)[C@@H](O)[C@H](O)[C@H]2O)[C@@H]2C(C)CC(=O)[C@]12O (stereo not given in full) | 80.5% [at 17.3 µM] (inactive) | –
2 | C=C(C)C(=O)OC1CC2(C)OC(=CC2=O)C(=C)CC2OC(=O)C(=C)C12 (stereo not given) | – | 0.255 µM (active)
3 | CC1(C)CCC[C@@]2(C)[C@H]1[C@H](O)C=C(CO)[C@]2(O)CO | 88.6% (inactive) | –
4 | O=C(Nc1cccc(C(F)(F)F)c1)c1ccccc1NCc1ccncc1 | – | 8.2 µM (active)
5 | CCOC(=O)CCNc1cc(N2CCc3ccccc3CC2)nc(-c2cccnc2)n1 | 68.3% (inactive) | –
6 | CO/N=C(/C(=O)N[C@@H]1C(=O)N2C(C(=O)O)=C(CSC(=O)c3ccco3)CS[C@H]12)c1csc(N)n1 | – | inactive
7 | CC(=O)c1ccc2c(c1)C(O)C(C(C)(C)O)O2 (stereo not given) | 79.4% (inactive) | –
8 | CCOc1c2c(c(OCC)c3ccccc13)C(=O)N(c1ccc(CC(=O)NS(=O)(=O)c3ccccc3)cc1)C2 | 89.9% (inactive) | –
9 | COc1ccnc2[nH]cc(C(=O)C(=O)N3CCN(C(=O)c4ccccc4)CC3C)c12 (stereo not given) | 75.4% (inactive) | –
10 | CC1(C)CC[C@]2(C(=O)O)CC[C@]3(C)C(=CCC4[C@@]5(C)C[C@@H](O)[C@H](O)[C@@](C)(CO)C5CC[C@]43C)C2C1 (stereo not given in full) | 73.1% [at 17.3 µM] (inactive) | –
11 | CC1=CC(=O)CC(C)(CO)C1(O)/C=C/C(C)O[C@@H]1O[C@H](CO)[C@@H](O)[C@H](O)[C@H]1O (stereo not given in full) | 96.5% [at 17.3 µM] (inactive) | –
12 | O=C(C1=CCN2c3c(cccc31)OC[C@H]2CN1CCOCC1)c1cccc2ccccc12 | – | 14.6 µM (active)
13 | Cc1occc(=O)c1O[C@@H]1O[C@H](CO)[C@@H](O)[C@H](O)[C@H]1O | 89% (inactive) | –
14 | CC(OC1OCCN(Cc2n[nH]c(=O)[nH]2)C1c1ccc(F)cc1)c1cc(C(F)(F)F)cc(C(F)(F)F)c1 (stereo not given) | – | 9.2 µM (active)
15 | C[C@@H]1C[C@H](O)/C=C/[C@H](O)[C@@H](O)CC(=O)O1 | 81.5% (inactive) | –
16 | C[C@@]1(O)[C@H](O)[C@@H](CO)O[C@H]1n1cnc2c(=O)[nH]c(N)nc21 | 86.6% (inactive) | –
17 | Oc1cccc(Nc2ccnc3[nH]c4ccccc4c23)c1 | – | 1.84 µM (active)
18 | CC(=O)OC[C@@]12C(=O)C[C@@H](C)[C@]3(C[C@@H](c4ccoc4)O[C@H]3OC(C)=O)[C@H]1CCC[C@]21CO1 | 71.9% [at 17.3 µM] (inactive) | –
19 | O=C(OC[C@H]1O[C@@H](Oc2ccccc2CO)[C@H](O)[C@@H](O)[C@@H]1O)c1ccccc1 | 94.4% (inactive) | –
20 | C=CC(C)(C)C12C=C(OC)C(=O)N3C(C(C)C)C(=O)NC31N(OC)c1ccccc12 (stereo not given) | 66.7% [at 17.3 µM] (inactive) | –

Row | Structure (SMILES) | viability (% of control) | Potency
21 | CN(C)Cc1ccc(-c2cnn3c(-c4cccc(NC(=O)c5cccc(C(F)(F)F)c5)c4)ccnc23)cc1 | – | 2.91 µM (active)
22 | C=CC(=O)N1CCC(C2CCNc3c(C(N)=O)c(-c4ccc(Oc5ccccc5)cc4)nn32)CC1 (stereo not given) | – | 7.42 µM (active)
23 | O=C(C[C@@H]1C(C(=O)O)=CO[C@@H](O[C@@H]2O[C@H](CO)[C@@H](O)[C@H](O)[C@H]2O)/C1=C\CO)OCCc1ccc(O)cc1 | 90.5% [at 17.3 µM] (inactive) | –
24 | COc1ccc(OC(=O)N(CC(=O)O)Cc2ccc(OCCc3nc(-c4ccccc4)oc3C)cc2)cc1 | 69% (inactive) | –
25 | CCc1c(C)nc2c(-c3cnn(-c4cc(CO)ccn4)c3)c[nH]n2c1=O | 112% (inactive) | –
26 | COC1CC(O[C@H]2CC[C@@]3(C)C(CCC4C3[C@H](OC(C)=O)[C@@H](OC(=O)/C=C/c3ccccc3)[C@]3(C)C(C(C)=O)CC[C@]43O)C2)OC(C)C1OC1CC(OC)C(OC2CC(OC)C(OC3OC(C)C(OC4OC(CO)C(O)C(O)C4O)C(OC)C3O)C(C)O2)C(C)O1 (stereo not given in full) | 48.3% [at 9.25 µM] (inactive) | –
27 | CN(CC1COCCO1)S(=O)(=O)Nc1ccc2ccc3ncc(-c4cnn(C)c4)cc3c(=O)c2c1 (stereo not given) | – | 0.164 µM (active)
28 | C=C1C(=O)O[C@@H]2C[C@H](C)[C@@H]3CC(=O)[C@H](O)[C@@]3(C)C[C@H]12 | – | 9.2 µM (active)
29 | CC(=O)O[C@H]1[C@H](O[C@H]2CC[C@]34C[C@]35CC[C@]3(C)[C@@H]([C@@]6(C)CC[C@@H](C(C)(C)O)O6)[C@@H](O)C[C@@]3(C)[C@@H]5C[C@H](O[C@@H]3O[C@H](CO)[C@@H](O)[C@H](O)[C@H]3O)[C@H]4C2(C)C)OC[C@@H](OC(C)=O)[C@@H]1O | 74.3% (inactive) | –
30 | Cc1cn([C@H]2C[C@H](O)[C@@H](CO)O2)c(=O)nc1N | 79.2% (inactive) | –
31 | CCCC(Nc1nc(-c2ccc(NC(=O)NCC)c(OC)c2)ncc1C)c1cccnc1 (stereo not given) | – | 0.058 µM (active)
32 | [O-][n+]1cccc(-c2nc3c(Cl)cccc3cc2[C@@H](Nc2ncnc3cccnc23)C(F)(F)F)c1 | – | 4.17 µM (active)
33 | COc1ccc(C(=O)N(CCC(C)C)Cc2nc(C)c(C)n2Cc2ccccc2C)c(OC)c1 | – | 20.6 µM (active)
34 | C=C1C(=O)OC2C3=C(C)C(=O)CC3C(C)CC(O)C12 (stereo not given) | – | 13 µM (active)
35 | CCCc1c(C(C)C)nc(C(C)C)c([C@@H](C)O)c1-c1ccc(F)cc1O | – | 9.2 µM (active)
36 | OCC1OC(Oc2cc(O)cc(/C=C/c3ccc(O)cc3)c2)C(O)C(O)C1O (stereo not given) | 99.2% (inactive) | –
37 | CC1(C)CC[C@]23CO[C@@]4(CCC5[C@@]6(C)CC[C@H](O[C@@H]7OC[C@H](O[C@@H]8O[C@H](CO)[C@@H](O)[C@H](O)[C@H]8O)[C@H](O)[C@H]7O[C@@H]7O[C@H](CO)[C@@H](O[C@@H]8O[C@H](CO)[C@@H](O)[C@H](O)[C@H]8O)[C@H](O)[C@H]7O)[C@@](C)(CO)C6CC[C@@]5(C)[C@]4(C)C[C@H]2OC2OCC(O)C(O)C2O)C3C1 (stereo not given in full) | – | 1.95 µM (active)
38 | Nc1ccc(-c2cccc3c(=O)cc(N4CCOCC4)oc23)cc1 | – | 9.2 µM (active)
39 | CC(C)C1(O[C@@H]2O[C@H](CO)[C@@H](O)[C@H](O)[C@H]2O)CC=C(CO)CC1 (stereo not given in full) | 77.9% (inactive) | –
40 | O=C1C=CC2OC(c3ccccc3)C(O)C2O1 (stereo not given) | – | 6.51 µM (active)
